Results: PubChem BioAssay (EPA / NIEHS)
Active and inactive are the calls of the source. Rule for the calls: active = hit-call score of the fitted dose curve at least 0.9, where 1 is the maximum; inactive = score below 0.9.

Tests used:
[1] = ATG_CRE_CIS: Attagene CIS-FACTORIAL HepG2 Assay for human cAMP Responsive Element (CRE) binding protein 3 (AID 2282926); settings: HepG2 CRE cis-reporter, Attagene multiplexed mRNA; actives raise or lower the signal
Procedure, shortened: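 Assay format: transient reporter transfection of HepG2, 24 h treatment, total RNA isolation with DNase I step. Reporter abundance read by fluorescence after PCR and capillary separation; DMSO-normalised gain or loss fitting.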

[2] = ATG_CMV_CIS: Attagene CIS-FACTORIAL HepG2 Assay for human CMV (Internal Marker) (AID 2282928); settings: HepG2 CMV promoter reporter, transcription factor profiling; actives raise or lower the signal;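 note: endpoint acts as a background internal control marker rather than a target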
Procedure, shortened: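 24 h chemical treatment, HepG2 with transient multi-reporter transfection; RNA → oligo(dT) RT → PCR → 6-FAM extension → HpaI digest → CE fluorescence. Bidirectional fit, DMSO negative control.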

[3] = ATG_DR4_LXR_CIS: Attagene CIS-FACTORIAL HepG2 Assay for human Liver X Receptor (LXR), DR4 submotif (AID 2282929); settings: HepG2 Attagene DR4 cis-reporter, mRNA transcription; actives raise or lower the signal
Procedure, shortened: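 Transiently transfected HepG2 liver cells; cis-regulated reporters; 24 h dosing. RT-PCR plus CE read-out of reporter mRNA. DMSO baseline, bidirectional curve fitting.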

[4] = ATG_AP_1_CIS: Attagene CIS-FACTORIAL HepG2 Assay for human Activator Protein 1 (AP-1) (AID 2282931); settings: HepG2 Attagene cis-factorial AP-1 reporter mRNA; actives raise or lower the signal
Procedure, shortened: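 We transfected HepG2 cells transiently with a set of cis-regulated reporter transcription units, dosed them for 24 h, and quantified reporter mRNA via RT-PCR and capillary electrophoresis, scoring gain or loss of signal relative to DMSO.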

[5] = ATG_AP_2_CIS: Attagene CIS-FACTORIAL HepG2 Assay for human Activator Protein 2 (AP-2) (AID 2282932); settings: HepG2 AP-2 cis-reporter, Attagene transcription factor profiling; actives raise or lower the signal
Procedure, shortened: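 Cells (HepG2) transfected with promoter-driven reporter constructs, treated 24 h. Total RNA reverse-transcribed, reporter cDNA PCR-amplified, FAM-labelled by primer extension, digested, resolved by capillary electrophoresis. Activity fitted both directions versus DMSO.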

[6] = ATG_BRE_CIS: Attagene CIS-FACTORIAL HepG2 Assay for human Bone Morphogenetic Protein (BMP) Response Element (BRE) (AID 2282933); settings: HepG2 BMP response element reporter, Attagene transcription factor profiling; actives raise or lower the signal
Procedure, shortened: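 Transient MRTU transfection of human HepG2 liver cells; 24 h compound treatment; total RNA isolated, reverse-transcribed, PCR-amplified, 6-FAM labelled, HpaI-cut, capillary electrophoresis. DMSO = negative control/baseline, bidirectional fit.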

[7] = target: Retinoic acid receptor alpha (Homo sapiens) (UniProt P10276); experiment: ATG_DR5_RAR_CIS: Attagene CIS-FACTORIAL HepG2 Assay for human Retinoic Acid Receptor Alpha (RARE), DR5 submotif (AID 2282934); settings: HepG2 Attagene cis-factorial RARE DR5 reporter, mRNA; actives raise or lower the signal;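 for AC50: reporter responds to endogenous RAR alpha beta and gamma in HepG2 not RARA alone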
Retinoic acid receptor alpha (Homo sapiens), sequence (P10276 whole entry, looked up): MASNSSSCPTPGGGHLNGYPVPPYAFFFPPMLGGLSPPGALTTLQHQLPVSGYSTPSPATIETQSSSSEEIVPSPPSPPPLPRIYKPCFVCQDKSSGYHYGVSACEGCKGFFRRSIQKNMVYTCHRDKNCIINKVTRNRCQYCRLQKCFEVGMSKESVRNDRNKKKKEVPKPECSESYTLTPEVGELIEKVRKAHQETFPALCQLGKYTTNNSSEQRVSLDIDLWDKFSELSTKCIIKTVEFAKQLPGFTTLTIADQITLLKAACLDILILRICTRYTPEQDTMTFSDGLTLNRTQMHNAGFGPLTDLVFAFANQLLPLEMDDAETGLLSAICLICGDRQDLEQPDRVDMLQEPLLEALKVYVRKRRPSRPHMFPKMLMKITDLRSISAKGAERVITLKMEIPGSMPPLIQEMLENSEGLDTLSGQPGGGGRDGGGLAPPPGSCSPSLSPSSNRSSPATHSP
Procedure, shortened: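 HepG2 cells transiently transfected with multiplexed reporter units under cis (DR5 RARE) promoters, so endogenous transcription factor activity is measured. After 24 h compound exposure, reporter mRNA is quantified by RT-PCR with fluorescent labelling and capillary electrophoresis; bidirectional fitting versus DMSO.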

[8] = target: Transcription factor E2F1 (Homo sapiens) (UniProt Q01094); experiment: ATG_E2F_CIS: Attagene CIS-FACTORIAL HepG2 Assay for human E2F Transcription Factor 1 (AID 2282935); settings: HepG2 Attagene cis-reporter, E2F reporter RNA transcripts; actives raise or lower the signal
Transcription factor E2F1 (Homo sapiens), sequence (Q01094 whole entry, looked up): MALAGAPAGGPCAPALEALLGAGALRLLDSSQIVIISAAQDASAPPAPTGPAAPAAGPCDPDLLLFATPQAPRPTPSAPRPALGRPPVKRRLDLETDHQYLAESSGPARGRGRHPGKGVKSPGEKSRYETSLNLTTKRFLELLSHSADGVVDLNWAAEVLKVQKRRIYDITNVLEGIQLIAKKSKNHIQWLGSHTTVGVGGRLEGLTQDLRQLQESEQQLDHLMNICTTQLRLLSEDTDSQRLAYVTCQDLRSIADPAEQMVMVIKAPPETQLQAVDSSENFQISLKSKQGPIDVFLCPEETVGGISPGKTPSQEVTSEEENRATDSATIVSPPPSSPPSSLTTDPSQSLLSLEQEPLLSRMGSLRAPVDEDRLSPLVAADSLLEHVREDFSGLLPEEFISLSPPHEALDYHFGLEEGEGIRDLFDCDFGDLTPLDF
Procedure, shortened: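 First, HepG2 cells were transfected with reporter transcription units. Next, they were dosed for 24 h. Then RNA was isolated, converted to cDNA, PCR-amplified, FAM-labeled, HpaI-digested and analyzed by capillary electrophoresis.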

[9] = ATG_E_Box_CIS: Attagene CIS-FACTORIAL HepG2 Assay for human Enhancer Box (E-box) (AID 2282936); settings: HepG2 E-box cis-reporter transcription, actives raise or lower the signal
Procedure, shortened: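 Endogenous transcription factor activity was sensed in human HepG2 liver cells through transfected cis-promoter reporter units. After 24 h of dosing, total RNA was reverse-transcribed and reporter cDNA resolved by capillary electrophoresis.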

[10] = ATG_M_61_CIS: Attagene CIS-FACTORIAL HepG2 Assay for M61 Transcription Factor (Internal Marker) (AID 2282937); settings: HepG2 Attagene CIS-FACTORIAL M61 internal marker reporter; actives raise or lower the signal
Procedure, shortened: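 Multiplexed reporter mRNA assay, HepG2 human hepatoma cells, 24 h treatment. Signal: FAM-labelled, HpaI-digested RT-PCR fragments by CE. Fit: bidirectional, baseline DMSO.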

[11] = ATG_EGR_CIS: Attagene CIS-FACTORIAL HepG2 Assay for human Early Growth Response 1 (EGR1) (AID 2282938); settings: HepG2 Attagene CIS-FACTORIAL EGR reporter mRNA; actives raise or lower the signal
Procedure, shortened: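 Multiplexed cis-reporter system in human hepatoma HepG2 cells, transiently transfected. Cells are dosed for 24 h; reporter transcripts are amplified, fluorescently tagged and sized by capillary electrophoresis, with DMSO as negative control.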

[12] = ATG_M_19_CIS: Attagene CIS-FACTORIAL HepG2 Assay for M19 Transcription Factor (Internal Marker) (AID 2282939); settings: HepG2 Attagene CIS-FACTORIAL M19 internal marker reporter; actives raise or lower the signal
Procedure, shortened: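 Transfect HepG2 with MRTU reporter library → dose chemical, 24 h → isolate total RNA, reverse-transcribe with oligo(dT) → PCR, 6-FAM label, HpaI cut (2 h, 37 C) → capillary electrophoresis. Bidirectional fit vs DMSO.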

[13] = ATG_ERE_CIS: Attagene CIS-FACTORIAL HepG2 Assay for Estrogen Response Element (ERE) (AID 2282940); settings: HepG2 ERE cis-reporter, Attagene RNA transcript; actives raise or lower the signal
Procedure, shortened: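 Transient MRTU transfection of human HepG2; cis-element promoters; 24 h dosing; total RNA → RT (oligo dT) → PCR → 6-FAM primer extension → HpaI digest → CE fluorescence. Bidirectional fit, DMSO baseline.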

[14] = ATG_Ets_CIS: Attagene CIS-FACTORIAL HepG2 Assay for human Erythroblast Transformation Specific (ETS) (AID 2282941); settings: HepG2 ETS cis-reporter transcription, actives raise or lower the signal
Procedure, shortened: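 Cis-regulated reporter mRNA induction in HepG2 (transient transfection), 24 h exposure, RT-PCR plus capillary electrophoresis detection; DMSO serves as negative control and baseline.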

[15] = target: Hepatocyte nuclear factor 3-beta (Homo sapiens) (UniProt Q9Y261); experiment: ATG_FoxA2_CIS: Attagene CIS-FACTORIAL HepG2 Assay for human Forkhead box A2 (FOXA2) (AID 2282942); settings: HepG2 cis-reporter transcription factor activity, 24 h; actives raise or lower the signal
Hepatocyte nuclear factor 3-beta (Homo sapiens), sequence (Q9Y261 whole entry, looked up): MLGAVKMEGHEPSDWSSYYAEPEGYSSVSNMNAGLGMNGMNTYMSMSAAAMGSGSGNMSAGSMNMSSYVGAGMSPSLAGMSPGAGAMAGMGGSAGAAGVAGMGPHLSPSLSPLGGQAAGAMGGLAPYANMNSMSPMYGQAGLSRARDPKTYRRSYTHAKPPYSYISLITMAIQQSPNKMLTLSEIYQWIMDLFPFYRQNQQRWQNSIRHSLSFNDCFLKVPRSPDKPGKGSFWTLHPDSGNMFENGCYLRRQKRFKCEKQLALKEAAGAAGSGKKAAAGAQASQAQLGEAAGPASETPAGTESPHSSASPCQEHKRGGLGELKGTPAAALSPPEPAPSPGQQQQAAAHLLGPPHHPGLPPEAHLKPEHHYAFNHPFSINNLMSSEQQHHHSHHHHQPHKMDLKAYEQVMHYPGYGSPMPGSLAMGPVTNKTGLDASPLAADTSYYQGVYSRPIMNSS
Procedure, shortened: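 Multiplexed cis-element reporter assay in transiently transfected HepG2. Twenty-four hours post-dosing, RNA was reverse-transcribed, amplified, FAM-labelled, HpaI-digested and separated by CE. Activity gain or loss relative to DMSO.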

[16] = ATG_FoxO_CIS: Attagene CIS-FACTORIAL HepG2 Assay for human Forkhead box O (FoxO) (AID 2282943); settings: HepG2 Attagene cis-reporter, FoxO element, mRNA; actives raise or lower the signal
Procedure, shortened: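 HepG2 cells transiently transfected with cis-promoter-driven multiple reporter transcription units; 24 h after chemical dosing, reporter mRNA quantified by RT-PCR, fluorescent primer extension, HpaI digestion and capillary electrophoresis. Bidirectional fitting versus DMSO baseline.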

[17] = ATG_GATA_CIS: Attagene CIS-FACTORIAL HepG2 Assay for human GATA Binding Protein (AID 2282944); settings: HepG2 GATA cis-element reporter, Attagene multiplex mRNA; actives raise or lower the signal
Procedure, shortened: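 Transient MRTU transfection, HepG2, 24 h compound exposure. Total RNA → oligo(dT) RT → PCR → 6-FAM primer extension → HpaI cut → CE. Bidirectional fit vs DMSO.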

[18] = ATG_GLI_CIS: Attagene CIS-FACTORIAL HepG2 Assay for human Zinc Finger Protein GLI1 (AID 2282945); settings: HepG2, Attagene cis-factorial reporter mRNA, GLI element; actives raise or lower the signal
Procedure, shortened: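 HepG2 cells transiently transfected with cis-promoter multiplexed reporter units report endogenous transcription factor activity. After 24 h chemical exposure, reporter mRNA was quantified by RT-PCR, 6-FAM labelling, HpaI digestion and capillary electrophoresis, with bidirectional fitting against DMSO.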

[19] = target: Aryl hydrocarbon receptor (Homo sapiens) (UniProt P35869); experiment: ATG_Ahr_CIS: Attagene CIS-FACTORIAL HepG2 Assay for human Aryl Hydrocarbon Receptor (Ahr) (AID 2282930); settings: HepG2 AhR cis-factorial reporter transcription; actives raise or lower the signal
Aryl hydrocarbon receptor (Homo sapiens), sequence (P35869 whole entry, looked up): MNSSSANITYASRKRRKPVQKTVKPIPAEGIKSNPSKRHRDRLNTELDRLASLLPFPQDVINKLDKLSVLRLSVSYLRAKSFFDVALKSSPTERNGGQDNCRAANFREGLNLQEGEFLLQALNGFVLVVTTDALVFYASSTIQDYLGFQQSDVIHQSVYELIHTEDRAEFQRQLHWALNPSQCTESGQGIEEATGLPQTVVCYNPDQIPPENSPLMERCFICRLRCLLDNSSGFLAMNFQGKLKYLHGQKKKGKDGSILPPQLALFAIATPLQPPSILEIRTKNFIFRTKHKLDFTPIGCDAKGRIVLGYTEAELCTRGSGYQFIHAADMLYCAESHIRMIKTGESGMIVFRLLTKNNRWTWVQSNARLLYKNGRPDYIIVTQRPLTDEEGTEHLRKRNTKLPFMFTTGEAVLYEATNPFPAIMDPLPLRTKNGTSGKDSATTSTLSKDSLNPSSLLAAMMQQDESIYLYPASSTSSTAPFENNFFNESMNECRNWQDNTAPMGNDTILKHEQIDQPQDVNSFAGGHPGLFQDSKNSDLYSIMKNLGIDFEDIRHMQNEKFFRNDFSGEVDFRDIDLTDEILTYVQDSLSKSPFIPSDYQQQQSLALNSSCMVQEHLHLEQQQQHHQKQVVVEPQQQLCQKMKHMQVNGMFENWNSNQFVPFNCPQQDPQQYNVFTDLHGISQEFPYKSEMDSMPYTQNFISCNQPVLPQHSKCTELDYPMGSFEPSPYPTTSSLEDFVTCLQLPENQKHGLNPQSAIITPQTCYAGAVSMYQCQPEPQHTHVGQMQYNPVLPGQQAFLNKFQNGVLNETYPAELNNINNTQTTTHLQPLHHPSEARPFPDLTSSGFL
Procedure, shortened: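 HepG2 cells transiently transfected with cis-element-driven multiplexed reporter transcription units; endogenous transcription factor activity measured as reporter mRNA 24 h after dosing. RT-PCR, 6-FAM labelling, HpaI digestion, capillary electrophoresis; bidirectional fitting versus DMSO baseline.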

[20] = target: CCAAT/enhancer-binding protein beta (Homo sapiens) (UniProt P17676); experiment: ATG_C_EBP_CIS: Attagene CIS-FACTORIAL HepG2 Assay for human CCAAT/Enhancer Binding Protein (C/EBP) beta (AID 2282927); settings: HepG2 Attagene cis-factorial transcription factor reporter; actives raise or lower the signal
CCAAT/enhancer-binding protein beta (Homo sapiens), sequence (P17676 whole entry, looked up): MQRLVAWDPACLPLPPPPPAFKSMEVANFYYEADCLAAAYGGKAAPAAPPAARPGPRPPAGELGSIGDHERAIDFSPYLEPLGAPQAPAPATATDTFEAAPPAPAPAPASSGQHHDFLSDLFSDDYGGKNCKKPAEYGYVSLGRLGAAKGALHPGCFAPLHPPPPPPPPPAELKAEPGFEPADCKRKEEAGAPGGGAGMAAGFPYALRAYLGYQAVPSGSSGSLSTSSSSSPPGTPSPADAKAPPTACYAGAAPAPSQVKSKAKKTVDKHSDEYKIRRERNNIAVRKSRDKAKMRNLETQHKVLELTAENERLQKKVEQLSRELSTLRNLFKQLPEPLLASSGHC
Procedure, shortened: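 RT-PCR/capillary electrophoresis fluorescence of reporter mRNA, 24 h post-dose, in HepG2 cells carrying transfected cis-promoter reporter units. Bidirectional curve fitting against DMSO baseline captures gain or loss of signal.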

Measured: AC50

CC(C)(Oc1ccc(C2CC2(Cl)Cl)cc1)C(=O)O (stereo not drawn)
not listed: [19] | [20]
inactive: all other assays above

O=Nc1ccc(O)cc1
active: [13] 56.4 µM
not listed: [20]
inactive: all other assays above

CC(C)=CC1CC(C)CCO1 (stereo not drawn)
not listed: [2] | [5]
inactive: all other assays above

CCC(Cc1ccccc1)(C(=O)c1ccc(N2CCOCC2)cc1)N(C)C (stereo not drawn)
active: [4] 72.1 µM | [7] 73.1 µM | [9] 17 µM | [11] 31.6 µM | [13] 5.54 µM
not listed: [2] | [20]
inactive: all other assays above

CC(C)c1ccc(C#N)cc1
not listed: [5] | [19] | [20]
inactive: all other assays above

OCCN(CCO)c1ccccc1
active: [19] 13.7 µM
not listed: [20]
inactive: all other assays above

O=C(C=Cc1ccccc1)OCc1ccccc1
not listed: [20]
inactive: all other assays above
